Test results reported in PubChem BioAssay (NCATS).
Inconclusive results are not listed. The source made the active and inactive calls. Unless noted, the call rests on the fitted dose curve; in most records, active means well fitted curve in the direction sought with a large enough effect; inconclusive means small, poorly fitted or top-dose-only effect, or another doubt; inactive means no such curve, though single readings can be large; an effect the other way counts as inactive or inconclusive.

Legend:
[1] = qHTS assay for small molecule antagonists of peroxisome proliferator-activated receptor delta signaling (AID 588535); settings: HEK293T PPARd-UAS-bla, beta-lactamase FRET ratio, 18 h; 460 nm channel;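 further: cells co-treated with a PPAR-delta agonist as stimulator during compound exposure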
In short: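 HEK293T PPAR-delta-UAS-bla cells, 4000/well, 2% charcoal/dextran FBS; 5 h 37 C; cpd titration; 18 h 37 C; CCF4 2 h RT; FI 460/530 nm; Hill fit → IC50, efficacy.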

[2] = molecular target: Peroxisome proliferator-activated receptor gamma (Homo sapiens) (UniProt P37231); assay: qHTS assay for small molecule agonists of peroxisome proliferator-activated receptor gamma signaling (AID 588536; active means well fitted curve in the direction sought with a large enough effect in the signal ratio, with a control signal flat, not every such curve was filed as active; the % refers to the signal ratio;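 further: 0% = DMSO basal wells and 100% = rosiglitazone at 2 µM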); settings: HEK293 PPARg-UAS-bla, beta-lactamase ratio, 16 h, percent of rosiglitazone response, DMSO as zero; series mostly up to 76.7 µM
In short: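 Test agents, titrated, stimulated HEK293 UAS-bla cells overnight (16 h, 37 C). Substrate CCF4 was then added for two hours at room temperature before fluorescence reading.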

[3] = molecular target: Peroxisome proliferator-activated receptor gamma (Homo sapiens) (UniProt P37231); assay: qHTS assay for small molecule antagonists of peroxisome proliferator-activated receptor gamma signaling (AID 588537; active means well fitted inhibition curve with a large enough effect in the signal ratio, with a control signal flat, not every such curve was filed as active; the % refers to the signal ratio;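 further: reporter cells co-stimulated with 50 nM rosiglitazone agonist during compound treatment; % of control where 0% means no effect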); settings: HEK293 PPARg-UAS-bla, beta-lactamase ratio, antagonist mode; series mostly up to 76.8 µM
In short: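 Antagonist mode, beta-lactamase reporter in HEK293; charcoal/dextran FBS 1%; 3000 cells/well, 37 C 6-6.5 h; cpd titration + rosiglitazone 50 nM final, 16 h 37 C; CCF4, 2 h RT; 460/530 nm; Hill fit → IC50, efficacy.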

[4] = qHTS assay for small molecule agonists of retinoid X receptor alpha signaling (AID 588544; calls by dose curve;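 on activation: 0% = DMSO basal wells and 100% = reference agonist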); settings: HEK293T RXRa-UAS-bla, beta-lactamase reporter, 18 h; 530 nm emission
[5] = molecular target: Retinoic acid receptor RXR-alpha (Homo sapiens) (UniProt P19793); assay: as above; settings: HEK293T RXRa-UAS-bla, beta-lactamase reporter, 18 h; series mostly up to 76.7 µM
[6] = molecular target: Thyroid hormone receptor beta (Homo sapiens) (UniProt P10828); assay: qHTS assay for small molecule agonists of thyroid hormone receptor beta signaling (AID 588545; calls by dose curve;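 further: 0% = DMSO only and 100% = 10 nM T3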); settings: TR-UAS-bla GripTite HEK 293, beta-lactamase ratio, agonist mode, 18 h; series mostly up to 76.7 µM
In short: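 Efficacy and EC50 values derive from Hill fits of qHTS titration data, normalized to 10 nM T3 and DMSO-only wells. HEK 293 reporter cells were stimulated for 18 hrs at 37 C, with beta-lactamase activity measured by CCF4 fluorescence.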

[7] = qHTS assay for small molecule antagonists of retinoid X receptor alpha signaling (AID 588546; active means well fitted inhibition curve with a large enough effect in the signal ratio, with a control signal flat, not every such curve was filed as active; the % refers to the signal ratio;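 further: cells stimulated with 9-cis-retinoic acid as agonist; on the % scale 0 is the no-effect control and ±100 the full control effect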); settings: HEK293T RXRa-UAS-bla, beta-lactamase ratio, antagonist mode; measured here: W530 green channel, cytotoxicity proxy
In short: (§1)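 Beta-lactamase reporter inhibition, read as CCF4 fluorescence ratio (ex 405, em 460/530 nm) after 2 h at RT. HEK293T UAS-bla cells, 2500/well, were stimulated with 9-cis-RA at 500 or 100 nM final alongside test compound for 18 h at 37 C.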

[8] = molecular target: Retinoic acid receptor RXR-alpha (Homo sapiens) (UniProt P19793); assay: as above; settings: HEK293T RXRa-UAS-bla, beta-lactamase ratio, antagonist mode
In short: as §1

[9] = molecular target: Thyroid hormone receptor beta (Homo sapiens) (UniProt P10828); assay: qHTS assay for small molecule antagonists of thyroid hormone receptor beta signaling (AID 588547; active means well fitted inhibition curve with a large enough effect in the signal ratio, with a control signal flat, not every such curve was filed as active; the % refers to the signal ratio;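 further: cells stimulated with 0.4 nM T3 agonist during compound exposure; on the % scale 0 is the no-effect control and ±100 the full control effect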); settings: TR-UAS-bla HEK293, beta-lactamase ratio, antagonist mode, 18 h
In short: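 Inhibition of T3-driven (0.4nM final) beta-lactamase reporter activity was measured over 0.59 nM to 92 uM compound after 18 h at 37 C. The cells were GripTite HEK293 TR-UAS-bla in charcoal/dextran-stripped serum, with CCF4 ratio read-out and IC50 from Hill fits.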

[10] = molecular target: Peroxisome proliferator-activated receptor alpha (Homo sapiens) (UniProt Q07869); assay: qHTS assay for small molecule agonists of the peroxisome proliferator-activated receptor alpha (PPARalpha) signaling pathway (AID 651778); settings: PathHunter PPARalpha complementation, chemiluminescence, 6 h; max response: stronger effect = higher value; further: % of control where 0% means no effect
In short: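 Chemiluminescence from complemented enzyme reported PPARalpha activation in cells after 6 hr of compound treatment at 37 C. The detection reagent was incubated for 60 min at room temperature, and compounds were scored as agonists.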

[11] = qHTS assay for small molecule agonists of the antioxidant response element (ARE) signaling pathway measured by Nrf2-dependant transcriptional activity (AID 720636; active means well fitted curve in the direction sought with a large enough effect in the repeat runs; an effect the other way counts as inactive or inconclusive; further: % of control where 0% means no effect); settings: ARE-luc HepG2, Nrf2 luciferase reporter, 16 h; series mostly up to 92.4 µM
In short: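 ARE-luc HepG2 cells carrying an Nrf2-responsive luciferase reporter, in medium with 1% dialyzed FBS, exposed to compound for 16 hr at 37 C, 5% CO2. Luminescence read 30 min after ONE-Glo addition.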

[12] = qHTS assay for small molecule agonists of the antioxidant response element (ARE) signaling pathway measured by Nrf2-dependant transcriptional activity - cell viability counter screen (AID 720653; active means well fitted curve in the direction sought with a large enough effect in the repeat runs; an effect the other way counts as inactive or inconclusive; further: on the % scale 0 is the no-effect control and ±100 the full control effect); settings: ARE-bla HepG2 viability, CellTiter-Glo ATP luminescence, 16 h; max response: stronger effect = lower value
In short: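 Cytotoxicity counter screen: intracellular ATP quantified by CellTiter-Glo luminescence in the same ARE-bla HepG2 plates, after 16 h compound exposure and a 2 h beta-lactamase substrate step.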

[13] = qHTS assay for cell viability of HEK293 cells (AID 743288); settings: ATP luminescence (CellTiter-Glo), 18 h; max response: stronger effect = lower value; further: on the % scale 0 is the no-effect control and ±100 the full control effect; nearly all actives have a fitted effect of over 50% in size
In short: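 Parental HEK293 cells, 2,000 per well, preincubated at least 5 h at 37 C, then exposed to compounds in DMSO for 18 h at 37 C. Viability by CellTiter-Glo ATP luminescence after 30 min at room temperature.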

[14] = qHTS assay for cell viability of the p53RE-bla HCT-116 cell line (AID 743292); settings: p53RE-bla HCT-116 viability, ATP luminescence, 16 h; series mostly up to 95 µM; further: on the % scale 0 is the no-effect control and ±100 the full control effect; nearly all actives have a fitted effect of over 55% in size
In short: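 CellSensor p53RE-bla HCT-116 cells (4,000/well) pre-incubated 5 h at 37 C, then exposed to compounds in DMSO for 16 h at 37 C. Viability read as ATP content by CellTiter-Glo luminescence after 30 min at room temperature.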

[15] = molecular target: Nuclear receptor subfamily 1 group I member 2 (Rattus norvegicus) (UniProt Q9R1A7); assay: qHTS assay for small molecule activators of the rat pregnane X receptor (rPXR) signaling pathway (AID 651751; call rule not given here; further: 0% is about no effect); settings: rPXR reporter cells, luciferase (One-Glo), 24 h
[16] = qHTS assay for small molecule activators of the human pregnane X receptor (PXR) signaling pathway (AID 720659; call rule not given here; further: 0% is about no effect); settings: DPX-2 HepG2 CYP3A4-luciferase, 24 h; series mostly up to 92.3 µM
[17] = molecular target: Glucocorticoid receptor (Homo sapiens) (UniProt P04150); assay: qHTS assay for small molecule agonists of glucocorticoid receptor signaling (AID 588532; active means well fitted curve in the direction sought with a large enough effect in the signal ratio, with a control signal flat; the % refers to the signal ratio;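 further: 100% = dexamethasone at 0.1 µM and 0% = DMSO only wells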); settings: HeLa MMTV-bla, beta-lactamase ratio, agonist, 18 h; stronger effect = higher value; percent of dexamethasone control, DMSO zero
In short: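 Agonist-mode qHTS: GRE-driven beta-lactamase in HeLa cells exposed 18 h to titrated compounds (up to 92 uM), then CCF4 ratio read after 2 h at RT; Hill-fitted EC50, efficacy relative to 0.1 uM dexamethasone.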

[18] = qHTS assay for small molecule activators of the nuclear factor-kappa B (NF-kB) signaling pathway (AID 651749; active means well fitted activation curve with a large enough effect in the signal ratio; the % refers to the signal ratio; further: % of control where 0% means no effect); settings: NF-kB-bla ME-180 cells, beta-lactamase FRET ratio, 16 h; activation: stronger effect = higher value
In short: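 Readout: beta-lactamase reporter driven by an NF-kB response element, detected fluorescently as loss of FRET. Cells were the ME-180 line, treated 16 hr at 37C with pin-transferred compound.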

[19] = qHTS assay for environmental chemicals that activate the Aryl hydrocarbon Receptor (AhR) signaling pathway (AID 651777); settings: 1A2-DRE human hepatoma cells, luciferase, 24 h; activation: stronger effect = higher value; further: % of control where 0% means no effect; nearly all actives have a fitted effect of over 15% in size
In short: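 Human hepatoma 1A2-DRE cells stably carrying a DRE/CYP1A2 promoter–luciferase reporter, 1,200 cells/well, exposed to compound 24 hr at 37 C. Luciferase read by One-Glo luminescence after 30 min at room temperature; increased signal marks AhR activation.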

[20] = qHTS assay for small molecule activators of the p53 signaling pathway (AID 651743; active means well fitted activation curve with a large enough effect in the signal ratio, not every such curve was filed as active; the % refers to the signal ratio; further: % of control where 0% means no effect); settings: HCT-116 p53RE-bla, beta-lactamase FRET ratio, 16 h; activation: stronger effect = higher value
In short: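 Read-out is fluorescence intensity from the LiveBLAzer B/G FRET substrate, added for 2 hours at room temperature after HCT-116 p53RE-bla cells had been incubated with compounds for 16 hours at 37 C.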

Nuclear receptor subfamily 1 group I member 2 (Rattus norvegicus), sequence (Q9R1A7 whole entry, looked up): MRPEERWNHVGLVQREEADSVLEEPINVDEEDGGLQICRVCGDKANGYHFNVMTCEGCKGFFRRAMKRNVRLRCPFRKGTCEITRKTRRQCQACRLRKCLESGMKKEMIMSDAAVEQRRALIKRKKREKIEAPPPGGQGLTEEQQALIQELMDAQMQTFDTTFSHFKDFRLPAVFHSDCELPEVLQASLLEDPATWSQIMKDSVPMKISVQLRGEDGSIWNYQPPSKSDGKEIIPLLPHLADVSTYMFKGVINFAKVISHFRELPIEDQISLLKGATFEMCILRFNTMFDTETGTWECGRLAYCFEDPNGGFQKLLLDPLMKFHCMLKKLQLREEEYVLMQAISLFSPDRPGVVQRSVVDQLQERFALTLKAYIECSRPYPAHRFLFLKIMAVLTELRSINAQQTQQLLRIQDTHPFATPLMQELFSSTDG
Peroxisome proliferator-activated receptor alpha (Homo sapiens), sequence (Q07869 whole entry, looked up): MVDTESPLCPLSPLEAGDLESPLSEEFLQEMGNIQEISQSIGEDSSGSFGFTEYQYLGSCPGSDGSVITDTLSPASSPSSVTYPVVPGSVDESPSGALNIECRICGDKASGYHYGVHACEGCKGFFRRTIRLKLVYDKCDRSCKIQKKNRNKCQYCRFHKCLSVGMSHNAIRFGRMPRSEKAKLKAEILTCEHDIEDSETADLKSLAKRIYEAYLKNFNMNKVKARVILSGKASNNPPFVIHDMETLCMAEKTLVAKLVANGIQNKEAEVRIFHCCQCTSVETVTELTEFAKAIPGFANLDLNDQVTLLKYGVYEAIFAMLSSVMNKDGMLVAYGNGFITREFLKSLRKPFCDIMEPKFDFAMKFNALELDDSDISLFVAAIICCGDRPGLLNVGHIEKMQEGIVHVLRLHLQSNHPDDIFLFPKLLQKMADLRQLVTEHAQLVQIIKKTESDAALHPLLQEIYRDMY
Peroxisome proliferator-activated receptor gamma (Homo sapiens), sequence (P37231 whole entry, looked up): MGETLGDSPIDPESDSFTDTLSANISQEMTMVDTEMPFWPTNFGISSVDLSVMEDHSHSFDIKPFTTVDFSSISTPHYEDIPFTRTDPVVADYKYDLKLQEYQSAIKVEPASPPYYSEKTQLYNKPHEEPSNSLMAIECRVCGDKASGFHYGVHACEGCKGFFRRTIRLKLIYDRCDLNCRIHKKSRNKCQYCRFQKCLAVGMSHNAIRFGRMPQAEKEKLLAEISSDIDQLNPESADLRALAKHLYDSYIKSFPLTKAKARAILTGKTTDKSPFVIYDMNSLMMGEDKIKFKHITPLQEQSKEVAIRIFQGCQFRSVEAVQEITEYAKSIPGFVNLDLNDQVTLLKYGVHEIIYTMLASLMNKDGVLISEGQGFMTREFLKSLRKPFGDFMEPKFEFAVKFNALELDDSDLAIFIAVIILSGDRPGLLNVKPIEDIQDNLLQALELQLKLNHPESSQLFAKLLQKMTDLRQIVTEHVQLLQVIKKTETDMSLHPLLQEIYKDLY
Thyroid hormone receptor beta (Homo sapiens), sequence (P10828 whole entry, looked up): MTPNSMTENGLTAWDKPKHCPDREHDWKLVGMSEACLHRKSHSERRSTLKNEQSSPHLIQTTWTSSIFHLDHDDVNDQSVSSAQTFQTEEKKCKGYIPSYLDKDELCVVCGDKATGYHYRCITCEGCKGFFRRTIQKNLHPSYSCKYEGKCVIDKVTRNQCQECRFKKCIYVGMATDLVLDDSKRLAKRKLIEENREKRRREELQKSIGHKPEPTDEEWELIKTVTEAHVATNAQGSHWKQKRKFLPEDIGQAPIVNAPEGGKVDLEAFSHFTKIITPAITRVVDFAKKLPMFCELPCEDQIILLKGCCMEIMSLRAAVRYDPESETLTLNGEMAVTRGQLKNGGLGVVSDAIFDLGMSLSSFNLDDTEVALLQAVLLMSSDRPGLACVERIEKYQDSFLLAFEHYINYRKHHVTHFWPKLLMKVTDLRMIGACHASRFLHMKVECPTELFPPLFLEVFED
Retinoic acid receptor RXR-alpha (Homo sapiens), sequence (P19793 whole entry, looked up): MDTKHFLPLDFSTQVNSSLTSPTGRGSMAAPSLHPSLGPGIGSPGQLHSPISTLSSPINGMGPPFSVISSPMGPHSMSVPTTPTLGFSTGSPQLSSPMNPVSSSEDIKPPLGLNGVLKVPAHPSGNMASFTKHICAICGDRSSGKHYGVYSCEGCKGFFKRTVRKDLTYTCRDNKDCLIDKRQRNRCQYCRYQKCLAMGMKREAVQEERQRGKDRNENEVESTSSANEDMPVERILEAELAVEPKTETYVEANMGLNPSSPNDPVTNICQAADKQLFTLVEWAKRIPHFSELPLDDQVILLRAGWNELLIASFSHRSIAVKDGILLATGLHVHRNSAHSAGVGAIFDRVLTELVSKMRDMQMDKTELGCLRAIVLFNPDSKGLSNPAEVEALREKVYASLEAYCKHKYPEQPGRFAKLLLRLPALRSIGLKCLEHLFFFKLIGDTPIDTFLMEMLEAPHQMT
Glucocorticoid receptor (Homo sapiens), sequence (P04150 whole entry, looked up): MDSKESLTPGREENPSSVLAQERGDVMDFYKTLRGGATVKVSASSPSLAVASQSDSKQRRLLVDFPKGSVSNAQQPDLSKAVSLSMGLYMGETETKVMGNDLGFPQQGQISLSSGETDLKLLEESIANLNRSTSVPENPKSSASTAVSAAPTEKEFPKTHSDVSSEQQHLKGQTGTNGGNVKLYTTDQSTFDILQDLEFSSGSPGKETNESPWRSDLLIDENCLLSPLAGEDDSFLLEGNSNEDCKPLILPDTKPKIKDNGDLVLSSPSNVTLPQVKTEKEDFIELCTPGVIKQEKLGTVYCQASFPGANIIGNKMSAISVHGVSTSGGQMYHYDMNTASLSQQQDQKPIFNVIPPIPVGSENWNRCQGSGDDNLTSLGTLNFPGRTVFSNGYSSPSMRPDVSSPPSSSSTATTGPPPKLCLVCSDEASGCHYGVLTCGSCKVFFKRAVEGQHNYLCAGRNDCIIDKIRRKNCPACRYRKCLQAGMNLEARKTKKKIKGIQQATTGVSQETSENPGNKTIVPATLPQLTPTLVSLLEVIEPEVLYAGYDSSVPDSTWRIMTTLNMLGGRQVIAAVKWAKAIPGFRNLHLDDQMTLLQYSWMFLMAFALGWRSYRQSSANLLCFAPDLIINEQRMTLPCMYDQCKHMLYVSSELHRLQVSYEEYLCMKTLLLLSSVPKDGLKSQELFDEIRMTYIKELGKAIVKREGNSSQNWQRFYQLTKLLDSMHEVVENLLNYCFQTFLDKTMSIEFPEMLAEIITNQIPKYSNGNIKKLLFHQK

CO[Si](CCCNCCN)(OC)OC
inactive: outcome [2] | Potency [3] | Potency [5] | Potency [6] | max response [8] 2.04% | activity change % (negative = inhibition) [9] 7.69% | max response [10] 0.748% | Potency [11] | max response [12] 2.71% | max response [13] -6.23% | Potency [14] | max response [15] 4.5% | outcome [16]
-7.95%: max response [7]
40.3%: max response [1]
7.5%: max response [4]

CCCCOCCOCCO
-10.9%: max response [4]
inactive: activation [17] -5.88% | outcome [2] | Potency [3] | Potency [5] | Potency [6] | max response [8] -25.6% | activity change % (negative = inhibition) [9] 15.3% | activation [18] -0.601% | activation [19] 0.311% | max response [10] -0.568% | max response [12] 3.56% | max response [13] -12.6% | Potency [14] | max response [15] -2.42% | outcome [16]
1.46%: max response [7]

O=C(Cl)c1ccc(C(=O)Cl)cc1
-9.41%: max response [1]
inactive: Potency [5] | Potency [6] | activity change % (negative = inhibition) [9] 0.623% | activation [20] -0.615% | activation [19] -0.806% | max response [10] -0.543% | Potency [11] | max response [12] -8.12% | max response [13] -8.26% | Potency [14] | max response [15] -1.54% | outcome [16]
-14.3%: max response [7]
-3.06%: max response [4]
